The text below walks through data of PubChem BioAssay AID1839 (Johns Hopkins Ion Channel Center, 2009).

In all, about 2,400 compounds went through this assay and about 220 (9.2%) were called active. The sample holds actives, similar compounds and a random draw of the others, so the mix is not that of the screen.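 Rule for the calls: active = signal change above the mean of dofetilide-free buffer controls plus 3 SD, so a positive margin; inactive = the rest.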

The experiment in a line: thallium signal changes without hERG – cell-based, CHO-K1 parental line, FluxOR thallium flux, counter-screen for hERG block protection project, confirmation (AID 1839).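 Note: compounds applied alone with no dofetilide to cells lacking hERG.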 The following applies: CHO-K1 parental cells, FluxOR thallium flux fluorescence; at 10 µM.
In the case of `CCOC(=O)NC(=S)Nc1ccc(C(C)(C)C)cc1`, the signal change vs control minus 3*SD hit threshold (margin above threshold, higher = more increase) is -14.3% (inactive).
Next, `S=c1nc(C2CCCCC2)[nH]c2ccccc12`: -20.4% (inactive); `CCCCn1nc(NC(=O)COC)c2cc3ccc(C)cc3nc21`: -27.6% (inactive); `CN(C)c1ccc(C(CNS(=O)(=O)c2ccc([N+](=O)[O-])cc2)N2CCCC2)cc1` (stereo not given): -29% (inactive).
Next, `CCC1(c2ccccc2)NC(=S)N(c2ccc(C)cc2)N1` (stereo not given): 48.2% (active); `S=c1[nH]cnc2scc(-c3ccc(Cl)cc3)c12`: -13.3% (inactive); `O=C(NC(=S)N(CCCCO)C1CCCCC1)c1sc2ccccc2c1Cl`: -27.6% (inactive).
In the case of `CCOC(=O)N/N=C/C=C/c1ccccc1[N+](=O)[O-]`, the signal change vs control minus 3*SD hit threshold (margin above threshold, higher = more increase) is -14.5% (inactive).
Next, `COc1cc(NC(=O)c2ccccc2OCc2ccccc2)cc(OC)c1OC`: -34.3% (inactive); `COc1ccccc1C(=O)NNC(=O)C(=O)NCc1ccccc1`: 3.6% (active); `Cc1cc(S(=O)(=O)Nc2ccc(C(=O)N3CCN(C(=O)c4ccco4)CC3)cc2)ccc1F`: -12.4% (inactive).
Next, `COc1ccc(N2CCN(C(=S)NC(=O)c3cccs3)CC2)c([N+](=O)[O-])c1`: -27.4% (inactive).
Next, `O=c1c2cc(Cl)ccc2nc(-c2ccc(Cl)c(Cl)c2)n1O`: 62.4% (active); `CC(=O)c1ccc(S(=O)(=O)NCc2ccc(C(=O)N(C)CC(=O)Nc3cccc(F)c3)cc2)cc1`: -20.8% (inactive); `Cc1ccc(-c2c(=O)n(O)c3ccccc3[n+]2[O-])cc1`: 15.9% (active).
Consider `O=c1c2cc(Br)ccc2nc(-c2ccc([N+](=O)[O-])cc2)n1O`, for which the signal change vs control minus 3*SD hit threshold (margin above threshold, higher = more increase) is 6.7% (active).
Under `O=c1[nH]c2ccc(S(=O)(=O)NCc3ccccc3)cc2[nH]1` stands -30.8% (inactive).
Under `COC(=O)Nc1c(-c2ccccc2)nc2ccccn12` stands -32.5% (inactive); under `CC(=O)c1c(C)c2c(n1CCN(C)C)CCCC2`, -15.9% (inactive); under `O=C1CC(O)(C(F)(F)F)Oc2c1ccc1ccccc21` (stereo not given), -3% (inactive).
Next, `Cc1ccc(C(=O)Nc2nc3ccccc3c(=O)s2)cc1`: -16.6% (inactive).
For `S=c1nc(COc2ccccc2)[nH]c2ccccc12`, the signal change vs control minus 3*SD hit threshold (margin above threshold, higher = more increase) was 59.3% (active).
Next, `CC1CCCCC1n1c(=S)[nH]c2ccccc2c1=O` (stereo not given): -13.4% (inactive); `Cc1ccc(Nc2cc(C)nn2-c2nc(C)cc(=O)[nH]2)cc1`: 15.1% (active).
Under `CCOc1ccccc1Nc1nc(-c2sc(C)nc2C)cs1` stands -38.3% (inactive).
Under `C=CCN(CC=C)C(=S)NC(=O)c1ccc(C)c(Br)c1` stands 48.9% (active); under `CCC1CCCCN1C(=S)NC(=O)c1cccc([N+](=O)[O-])c1` (stereo not given), -12.4% (inactive); under `CC1CCN(C(=S)NC(=O)c2cccs2)CC1`, -12% (inactive).
Turning to `CCN1C(=O)/C(=C/c2ccc(C)s2)NC1=S`, the signal change vs control minus 3*SD hit threshold (margin above threshold, higher = more increase) was 1.1% (active).
Next, `C=CCN(CC=C)C(=S)NC(=O)c1ccc(OC)cc1`: -14.4% (inactive); `CCOC(=O)/C(C)=N/NC(=O)c1cccc([N+](=O)[O-])c1`: -14.2% (inactive).
Under `COc1ccc2nc(N=Nc3c(O)ccc4ccccc34)sc2c1` stands 1.7% (active).
Under `CCc1ccc(OCC(=O)Nc2ncn[nH]2)cc1` stands -35.2% (inactive); under `CCOC(=O)c1sc(NC(=S)NC(=O)c2ccco2)nc1C`, -14.4% (inactive).
Regarding `O=c1c(O)c(-c2cccs2)oc2ccccc12`, the signal change vs control minus 3*SD hit threshold (margin above threshold, higher = more increase) was 39.2% (active).
Under `Cc1ccc(-c2csc3nc[nH]c(=S)c23)cc1C` stands -21.7% (inactive); under `COc1ccc(C(=O)CC(=O)C(=O)Nc2ccc(C)cc2Cl)cc1`, -13.5% (inactive); under `O=c1c2ccc(Cl)cc2nc(-c2ccc([N+](=O)[O-])cc2)n1O`, -15.4% (inactive).
Under `COc1ccccc1C(=O)NNC(=O)C(=O)NC(C)(C)C` stands -7.1% (inactive); under `CCOC(=O)N1CCN(C(=O)c2ccc(Cl)c(S(=O)(=O)Nc3ccccc3)c2)CC1`, -11.6% (inactive).
Next, `O=C(CCc1ccccc1)NC(=S)Nc1cc(C(F)(F)F)ccc1N1CCOCC1`: -29.5% (inactive); `Cc1cc(=O)[nH]c(=S)n1-c1ccccc1`: -38.5% (inactive).
`COc1cc(/C=C2/SC(=S)N(CC(=O)O)C2=O)ccc1OCC(=O)Nc1ccc(C)c(C)c1`: the signal change vs control minus 3*SD hit threshold (margin above threshold, higher = more increase) was -34.3% (inactive).
Next, `Cc1ccccc1-c1nnn(CC(=O)NCc2ccc3c(c2)OCO3)n1`: -37.1% (inactive); `Cc1ccc(OCC(=O)NC(=S)Nc2ccc(Br)cn2)cc1C`: -27.8% (inactive).
Next, `COc1ccc(C(=O)NNC(=O)C(=O)Nc2ccc(C)c(Cl)c2)cc1`: -14.1% (inactive); `c1ccc(-c2n[nH]c(-c3ccccn3)n2)cc1`: -23.5% (inactive).
Take `CCc1ccc(/C=N/NC(=O)c2nnn(-c3nonc3N)c2C(C)C)cc1`: the signal change vs control minus 3*SD hit threshold (margin above threshold, higher = more increase) is -35% (inactive).
Next, `CN(C)/C=C/C(=O)c1ccc(Cl)cc1Cl`: -23.8% (inactive); `CC(C)(C)C(=O)NC(=S)N1CCOCC1`: -15.9% (inactive); `Cn1nc(C(F)(F)F)c(-c2ccc(Br)cc2)c1NC(=O)c1cccnc1`: -37.7% (inactive).
Next, `Cc1nc(-c2nc(-c3c(C(=O)NNC(=O)c4ccc(Cl)cc4)noc3C)cs2)cs1`: -33.4% (inactive).
Next, `CCOC(=O)c1sc2ncnc(NCC(c3cccs3)N(C)C)c2c1C` (stereo not given): 3.3% (active); `CCCCOC(=S)NC(=O)c1sc2ccccc2c1Cl`: 24.5% (active); `CCN(CC)C(=S)NC(=O)c1ccc(OC)c(Br)c1`: -18.8% (inactive).
As for `O=C(NC(=S)N(CCc1ccccc1)CCc1ccccc1)c1ccco1`, the signal change vs control minus 3*SD hit threshold (margin above threshold, higher = more increase) was -17.5% (inactive).
Under `O=C(Nc1nc2c(Br)cc(Br)cc2c(=O)s1)C1CCC1` stands -21% (inactive); under `Cc1nc(NCc2cccnc2)c2c3c(sc2n1)CC(C)CC3` (stereo not given), 5.6% (active); under `C=CCn1c(=S)[nH]c2sc3c(c2c1=O)CCCC3`, 3.6% (active).
Next, `CCc1ccc(C(=O)CSc2nc3ccccc3c(=O)[nH]2)cc1`: -26.7% (inactive); `Cc1cc(Br)c(NC(=O)COC(=O)C2CC2C)c(Br)c1` (stereo not given): -27.2% (inactive); `O=C(Nc1cccnc1)c1cc(-c2cccs2)on1`: -26.5% (inactive).
Under `O=C(NC(=S)N1CCCC(C(F)(F)F)C1)c1ccc(F)cc1` (stereo not given) stands 4.7% (active); under `O=C(O)CN1C(=O)c2ccc(Oc3ccc4c(c3)C(=O)N(CC(=O)O)C4=O)cc2C1=O`, -18.4% (inactive); under `O=C(NC(=S)N1CCN(c2ccc(Cl)cc2[N+](=O)[O-])CC1)c1cccs1`, -23.6% (inactive).
Turning to `O=C(NC(=S)Nc1ccc(N2CCCCC2)cc1)c1cccs1`, the signal change vs control minus 3*SD hit threshold (margin above threshold, higher = more increase) is -2.8% (inactive).
Turning to `Cc1ccc(Cn2c(=S)[nH]c3ccccc3c2=O)cc1`, the signal change vs control minus 3*SD hit threshold (margin above threshold, higher = more increase) is -14.9% (inactive).
Next, `COCC(=O)NC1CC2CCC(C1)N2C(=S)Nc1ccccc1C(=O)OC` (stereo not given): -14.6% (inactive).
Next, `COc1ccc(OC)c(NC(=O)C(=O)NNC(=O)c2cccs2)c1`: -26.1% (inactive); `COc1ccc(S(=O)(=O)N2CCN(C(=O)CNC(=O)c3ccc4c(c3)OCO4)CC2)cc1`: -26.4% (inactive).
Next, `Cn1c(=S)[nH]c2sc3c(c2c1=O)CCC(C(C)(C)C)C3` (stereo not given): 32% (active).
For `S=c1nc[nH]c2c1sc1nc(-c3ccccc3)c3c(c12)CCCC3`, the signal change vs control minus 3*SD hit threshold (margin above threshold, higher = more increase) was -5.5% (inactive).
As to `Cc1ccccc1C(=O)NNC(=O)C(=O)Nc1cccc(Cl)c1C`, the signal change vs control minus 3*SD hit threshold (margin above threshold, higher = more increase) was -1.4% (inactive).
Next, `CCNC(=O)C/C(C)=N/NC(=O)C(=O)Nc1ccc(CC)cc1`: -7.4% (inactive); `Cc1nn(C(=O)CNC(=O)c2ccccc2)c(C)c1C`: -23.2% (inactive); `CCOc1ccc(NC(=S)NS(=O)(=O)c2cc(Br)ccc2OCC)cc1`: -3.6% (inactive).
Under `CCOC(=O)C1=C(c2ccccc2)NC(=O)NC1c1ccc(O)c(Cl)c1` (stereo not given) stands -23.2% (inactive).
Next, `O=C(CCC(=O)Nc1ccccc1)NNC(=O)c1ccco1`: -34.1% (inactive); `C=CCn1c(SCc2ccc(C(=O)O)cc2)nc2sc(C)c(C)c2c1=O`: 7% (active); `CCc1cc2cc(C)cc(C)c2[nH]c1=S`: -11.2% (inactive).
For `CC12CCC(C(=O)OC3CCCCC3)(OC1=O)C2(C)C` (stereo not given), the signal change vs control minus 3*SD hit threshold (margin above threshold, higher = more increase) was -36.3% (inactive).
Next, `CCOC(=O)Cc1csc(NC(=S)NC(=O)c2ccccc2C)n1`: -13.6% (inactive); `O=C1Nc2ccc(Br)cc2C1Cc1ccccc1F` (stereo not given): -42.3% (inactive).
Take `C/C(=N\Nc1nc(C)c(C)s1)c1ccc([N+](=O)[O-])cc1`: the signal change vs control minus 3*SD hit threshold (margin above threshold, higher = more increase) was -17.3% (inactive).
Next, `O=C(/C=C/c1ccccc1)c1cc(Br)ccc(=O)c1O`: -22.9% (inactive).
On to `O=S(=O)(Nc1ccc(Cc2ccncc2)cc1)c1ccc(Cl)c(Cl)c1`, for which the signal change vs control minus 3*SD hit threshold (margin above threshold, higher = more increase) is -33.7% (inactive).
Next, `Cc1ccc(-c2nc3ccc(Cl)cc3c(=O)n2O)cc1`: 38% (active).
On to `O=C(O)c1ccc(S(=O)(=O)/N=C2\C=C(Nc3ccccc3F)C(=O)c3ccccc32)cc1`, for which the signal change vs control minus 3*SD hit threshold (margin above threshold, higher = more increase) is -14.9% (inactive).
Under `O=C(NC(=S)NCc1ccc(-c2nc3ccccc3s2)cc1)c1ccco1` stands -21.2% (inactive); under `O=C(O)CCCCn1c(SCc2ccccc2Cl)nc2ccsc2c1=O`, -18.4% (inactive).
Under `Cc1ccc(/C=N/NC(=O)c2cc(C)oc2C)o1` stands -22.9% (inactive).
Under `Cc1cccc(/C=N/NC(=O)c2cc(Br)ccc2O)n1` stands -26.5% (inactive); under `O=C(NCCCN1CCCC1=O)c1ccc(OC(F)(F)F)cc1`, -32.6% (inactive).
Regarding `C=CCNC(=S)NC(=O)c1ccc(C)c(Br)c1`, the signal change vs control minus 3*SD hit threshold (margin above threshold, higher = more increase) is -26.8% (inactive).
Next, `CCCCOc1ccc(-c2c(C#N)c(N)[nH]c(=S)c2C#N)cc1`: -44.5% (inactive); `Cc1cc(C)c(S(=O)(=O)NCc2ccccn2)c(C)c1`: -22.6% (inactive).
Under `CCOC(=O)c1sc2nc(Cc3ccc(Cl)cc3)[nH]c(=S)c2c1C` stands -19.8% (inactive); under `CC(C)CC(=O)Nc1ccc2c3c(cccc13)CC2`, -19.8% (inactive).
Take `COc1nnc(-c2ccc(C)c(S(=O)(=O)NC(C)(C)CO)c2)c2ccccc12`: the signal change vs control minus 3*SD hit threshold (margin above threshold, higher = more increase) is -25.8% (inactive).
For `O=C(NC(=S)N1CCN(c2nc(-c3ccccc3)cs2)CC1)c1cncc(Br)c1`, the signal change vs control minus 3*SD hit threshold (margin above threshold, higher = more increase) was -12.3% (inactive).
Take `Cc1ccc(C(=C2C3C=CC2C2C(=O)NC(=O)C32)c2ccc(C)cc2)cc1` (stereo not given): the signal change vs control minus 3*SD hit threshold (margin above threshold, higher = more increase) is -28.1% (inactive).
Next, `COC(=O)c1sccc1NC(=O)CSc1ccccc1NS(=O)(=O)c1cc(Cl)ccc1Cl`: -29.7% (inactive); `Cc1ccc(S(=O)(=O)NC(=S)NC2CCCCC2)cc1`: -13% (inactive); `CCc1cc2c(=O)n(CCC(C)C)c(=S)[nH]c2s1`: 26.1% (active).
With `CCn1c(=S)[nH]c2c(c1=O)C(C)(C)Cc1ccccc1-2`, the signal change vs control minus 3*SD hit threshold (margin above threshold, higher = more increase) was -6.7% (inactive).
